Shown are actives, neighbours in structure and some others; about 7.4% of the full set was active somewhere.
SNCA viab count – cell viability loss counter-screen | HEK-293-SNCA-luc viability, GF-AFC fluorescence, 24 h | Potency, µM (top dose mostly 57.1 µM), inactives show top-dose activity change, negative = cytotoxicity, usual class: cytotoxic | 0.12% of 150,000 active;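 note: 0% = DMSO-treated cells and -100% = medium-only wells without cells; nearly all actives have a fitted effect of over 30% in size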
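HEK-293-SNCA-luc cells (1500/well) plated 24 h, then exposed 24 h to a dilution series; GF-AFC added 30 min at 37C, fluorescence 405/540 nm; normalised to medium-only and DMSO wells, Hill fit.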
HEK293 tox – HEK 293 cell cytotoxicity | Potency, µM (series often up to 115 µM), without a hit: at the top dose activity change, negative = cytotoxicity, hits mostly inhibitors | 6.6% of 94,000 active | HEK 293 viability, ATP luminescence (CellTiter-Glo), 48-72 h; note: nearly all actives have a fitted effect of over 60% in size
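Luminescence from cellular ATP, measured with CellTiter-Glo, indicates HEK 293 viability. Cells plated at 250 cells/well are treated with compound for 48 or 72 hr at 37 degree Celsius before reagent addition.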
NIH3T3 tox – NIH 3T3 cell cytotoxicity | NIH 3T3 viability, CellTiter-Glo ATP luminescence, 48-72 h | Potency, µM (titrated, usually from 96.7 µM), for inactives: top-dose activity change, negative = cytotoxicity, most hits filed as inhibitors | 4.3% of 94,000 active | AID 1345082; note: nearly all actives have a fitted effect of over 55% in size
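ATP-dependent luminescence (CellTiter-Glo) served as the viability signal for NIH 3T3 cells treated with compound for 48 or 72 hr at 37 °C.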
NPR1 antag – antagonists of human natriuretic peptide receptor Npr1; HEK293 hNpr1 GloSensor cGMP, ANP-stimulated luminescence; 1.6% of 76,000 active; Potency, µM (titrated, usually from 46.3 µM), for inactives: at the top dose activity change, negative = inhibition, most hits filed as inhibitors; calls by dose curve; note: nearly all actives have a fitted effect of over 60% in size
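Compound pre-incubated 30 min at room temperature on GloSensor-loaded HEK293 cells stably carrying hNpr1 and the pGS-40F cGMP biosensor. Stimulation uses hNppA at 0.1 nM final; luminescence is taken at baseline and 20 min post-agonist.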
Luciferase inh – Photinus pyralis luciferase inhibition. purified P. pyralis luciferase, luminescence, biochemical. Potency, µM (top dose mostly 115 µM), most hits filed as inhibitors. 2.5% of 76,000 active; note: nearly all actives have a fitted effect of over 65% in size
Target sequence (P08659 whole entry, looked up): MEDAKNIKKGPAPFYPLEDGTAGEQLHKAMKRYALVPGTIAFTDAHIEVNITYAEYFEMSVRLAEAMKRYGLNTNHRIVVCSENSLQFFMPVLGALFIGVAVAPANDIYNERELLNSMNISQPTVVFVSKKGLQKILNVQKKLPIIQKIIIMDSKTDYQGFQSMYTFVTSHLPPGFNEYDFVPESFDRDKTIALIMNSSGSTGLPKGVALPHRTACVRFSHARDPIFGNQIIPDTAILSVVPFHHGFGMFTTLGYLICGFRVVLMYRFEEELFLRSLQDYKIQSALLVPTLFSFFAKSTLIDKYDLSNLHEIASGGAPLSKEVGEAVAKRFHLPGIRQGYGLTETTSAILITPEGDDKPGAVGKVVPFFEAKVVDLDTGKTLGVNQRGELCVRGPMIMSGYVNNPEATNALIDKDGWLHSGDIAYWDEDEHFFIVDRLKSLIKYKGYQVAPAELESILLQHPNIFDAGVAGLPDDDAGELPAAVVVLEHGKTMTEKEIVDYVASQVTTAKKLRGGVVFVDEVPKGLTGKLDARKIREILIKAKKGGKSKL
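Purified 10nM P. pyralis luciferase with 10uM D-luciferin and 10uM ATP in 50mM Tris acetate pH 7.5, 10mM Mg acetate, 0.01% Tween-20, 0.05% BSA. qHTS titration; luminescence read by CCD imager.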
SNCA expr inhib – reduces expression of the alpha-synuclein gene; 0.17% of 140,000 active; Potency, µM (series often up to 57.2 µM), for the others: at the top dose activity change, negative = inhibition, hits mostly inhibitors; HEK-293 SNCA-luciferase knock-in, luminescence, 24 h;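 note: plate controls were DMSO cells for no effect and cell-free wells for full effect; nearly all actives have a fitted effect of over 45% in size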
* marks the source's active call; other numbers are inactive results; i = inactive; ? = inconclusive; nt = no result given; ! = not active in a repeat; [ ] = dose if it differs, or a comment. Unless noted, calls come from the whole dose curve; as a rule, active = well fitted curve in the direction sought with a large enough effect; inconclusive = small, poorly fitted or top-dose-only effect, or another doubt; inactive = no such curve, though single readings can be large; an effect the other way counts as inactive or inconclusive. Unless noted, % is set by controls: 0 for no effect and ±100 for the full control effect; potency is the fitted concentration of half-maximal effect.

SMILES | SNCA viab count | HEK293 tox | NIH3T3 tox | NPR1 antag | Luciferase inh | SNCA expr inhib
Cn1c2c(c3ccccc31)CN(C(=O)Nc1ccccc1)CC2 | 9% | -10% | ? | -17% | i | 17%
O=C(CNC(=O)c1ccc(-c2cccc(C(F)(F)F)c2)cc1)NCc1ccc(C(F)(F)F)cc1 | 2%[12.5 µM] | ? | ? | nt | nt | 3%
CN(C)c1ccc2ncc(Nc3ccccc3)n2n1 | 4%[87.6 µM] | 112µM* | ? | -19%[70.6 µM] | ? | 39%[87.6 µM]
O=C(NC1CCCC1)N1CC(Oc2ccc(-c3nc(-c4ccccc4)no3)cc2)C1 | -5% | ? | -21% | 0.32µM* | ? | 19%
COc1cccc(C(=O)NC[C@@H]2CC[C@H]3C[C@@H]2C3(C)C)c1 | -4%[87.6 µM] | 89µM* | ? | -1%[70.6 µM] | i | 8%[87.6 µM]
Cc1nc(C)c(C(=O)N[C@@H]2CN(Cc3ccncc3)C[C@H]2CN(C)C)s1 | 20% | -21% | -21% | -3% | i | 11%
CCCn1nccc1C(=O)N1CCCC(CCc2cccc(C(F)(F)F)c2)C1 (stereo not given) | -13% | 25µM* | ? | ? | i | ?
O=C(NCCCc1ccccc1)c1n[nH]c2c1CN(C(=O)c1ccc3c(c1)OCO3)CC2 | 9% | ? | 35µM* | nt | nt | ?
O=[S+]1([O-])NCC2(CCN(CC3CC3)C2)Nc2ccccc21 (stereo not given) | 7%[87.6 µM] | -3%[172 µM] | -7%[138 µM] | 14%[70.6 µM] | i | 4%[87.6 µM]
Cn1c([C@H]2CCN(Cc3cnc4ccccc4c3)C2)nc2ccccc21 | -23%[87.6 µM] | 71µM* | ? | -7%[70.6 µM] | i | -2%[87.6 µM]
O=C(c1cccc(Cl)c1)N1CCc2nc(-c3ccc(Cl)cc3)nc(-c3ccccc3)c2C1 | 5% | ? | ? | 2% | ? | 100%
Cc1ccc2nc(CO[C@H]3CN(Cc4cn(C)c5ccccc45)C[C@H]3F)[nH]c2c1 | -21%[87.6 µM] | 89µM* | 79µM* | ? | i | 4%[87.6 µM]
Cc1nnc(-c2cc(-c3ccc(CO)cc3)ccn2)n1CCN1CCOCC1 | 0%[87.6 µM] | -12%[172 µM] | ? | 0%[70.6 µM] | i | -1%[87.6 µM]
O=S(=O)(c1ccc(C(F)(F)F)cc1)N1CCC(C2CCNC2)CC1 (stereo not given) | 2% | 79µM* | ? | 0% | i | -3%
O[C@@H]1C[C@@H](c2nc(-c3ccccc3)no2)N(Cc2ccccc2)C1 | -1%[87.6 µM] | -13%[172 µM] | ? | -6%[70.6 µM] | i | 79%[87.6 µM]
NCCn1cc(C(=O)N2CCCC(c3[nH]ncc3Cc3ccccc3)C2)nn1 (stereo not given) | -3% | ? | -7% | 0% | i | -18%
O=C(NCCc1ccc(Cl)cc1)c1nc2cccnc2n(Cc2ccccc2)c1=O | -9% | 89µM* | ? | nt | nt | -6%
Cc1[nH]nc2ccc(-c3cncc(OC[C@@H](N)Cc4ccccc4)c3)cc12 | 9.5µM*! | nt | nt | nt | nt | 0.17µM*
Cc1noc(C)c1[S+](=O)([O-])N1CCC2(CC1)C(=O)NN=C2c1ccccn1 | ? | ? | -15% | 2% | i | ?
O=C(NCc1ccc(F)cc1)c1ccc2nnc(-c3cc(C(F)(F)F)cc(C(F)(F)F)c3)n2c1 | -10% | ? | 35µM* | nt | nt | ?
CC(C)=CCC[C@](C)(O)[C@H]1CC[C@]2(C)[C@@H]1[C@H](O)CC1[C@@]3(C)CC[C@H](O)C(C)(C)[C@@H]3[C@@H](O[C@@H]3O[C@H](CO)[C@@H](O)[C@H](O)[C@H]3O[C@@H]3O[C@H](CO)[C@@H](O)[C@H](O)[C@H]3O)C[C@]12C (stereo not given in full) | -7%[23.9 µM] | nt | nt | nt | nt | nt
COc1ccc(-c2cc(C(=O)NC3CCC3)c3cnn(C)c3n2)cc1 | nt | -30%[172 µM] | -24%[138 µM] | nt | nt | nt
Cc1noc(C)c1S(=O)(=O)N1CCC(Oc2ccc(-c3noc(C(C)C)n3)cc2)C1 (stereo not given) | -21% | 20µM* | -28% | nt | nt | -42%
COc1ccccc1-c1cccc(CN2CCC(NC(=O)c3ccccc3C)CC2)c1 | nt | 45µM* | ? | nt | nt | nt
O=C(Nc1ccc(F)cc1)C1CCCN(Cc2cccc(-c3cccs3)c2)C1 (stereo not given) | nt | 40µM* | ? | nt | nt | nt
SMILES | SNCA viab count | HEK293 tox | NIH3T3 tox | NPR1 antag | Luciferase inh | SNCA expr inhib
Cc1ccc(-c2noc([C@@H]3C[C@H](NC(=O)Nc4cccc(F)c4)CN3C)n2)cc1 | ? | 63µM* | ? | ? | 63µM* | -27%[87.6 µM]
Cc1ccc(C2=NC3(CCN(C(=O)c4ccoc4)CC3)ON2)cc1 | 4% | -2% | -5% | -18% | 32µM* | 35%
O=C(c1ccc(C2CCCNC2)cc1)N1CCC(Oc2cccc(F)c2)CC1 (stereo not given) | ? | 28µM* | 40µM* | -14% | i | 2%
O=C(Nc1ccnn1C1CCN(Cc2ccc(-c3ccco3)cc2)CC1)C1CC1 | 4% | -8% | 0% | 4% | i | 37%
C/C(=C\CO)CC/C=C(\C)C(=O)O[C@@H]1O[C@H](CO)[C@@H](O)[C@H](O)[C@H]1O | 13% | nt | nt | nt | nt | nt
CC(CCc1ccccc1)NC(=O)c1ccc2nnc(C3CCOCC3)n2c1 (stereo not given) | nt | -11% | -26% | nt | nt | nt
COCC(=O)N1CCC(c2noc(COc3ccc(F)cc3)n2)CC1 | 9% | -13% | -12% | nt | nt | 36%
O=C([C@@H]1C[C@H](F)CN1S(=O)(=O)c1ccccc1)N1CCc2ccccc2C1 | -11% | -19% | -1% | -9% | i | -10%
CNC(=O)c1ccc2c(c1)C1(CCN(CC3CC3)C1)CN2Cc1ccccc1 (stereo not given) | 3%[87.6 µM] | 100µM* | ? | 3%[70.6 µM] | i | 14%[87.6 µM]
CC1(CCCCN2CCOCC2)COc2ccc(C(=O)Nc3ccc4[nH]ccc4c3)cc2N1 (stereo not given) | 1% | ? | -29% | ? | i | ?
COC(=O)c1cccc(NC(=O)C2CCc3sc(C(=O)N(C)C)cc3C2)c1 (stereo not given) | -3% | 45µM* | ? | -5% | i | 7%
O=C(Cc1cccc(Cl)c1)N1CCN(c2nccc(Nc3ccccc3F)n2)CC1 | 7%[12.5 µM] | 28µM* | ? | nt | nt | 116%
Cc1nn(-c2ccc(C(F)(F)F)cc2)c(C)c1[C@@H]1C=C[C@@H](NS(=O)(=O)c2ccccc2)C1 | -12% | 45µM* | 40µM* | -29% | i | 10%
O=C(C1CCCC1)N1CC2(CCNC2)OCc2ccccc21 (stereo not given) | -1% | i | i | nt | nt | 8%
CN(CC(=O)N1CCCn2nc(-c3cccc(C(F)(F)F)c3)cc2C1)S(=O)(=O)c1ccc2c(c1)oc(=O)n2C | -19% | 32µM* | ? | nt | nt | ?
